Experimental data reported in the supplement of paper PMC6555819.

These sequences were tested on PPARg:RXRa DBDmut IVT, anti-RXR (DBD mutation: RXRa K156A/R161A, NR concentration 270 nM, RXRa partner concentration 90 nM) (assay: PBM binding z-score (relative to random genomic background probes); higher = stronger binding; sequences stand for … in GC…GCGATTGACAGCGTAGAATGAAGG).
In short: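 The probes on custom Agilent 4×180K protein-binding microarrays were double-stranded, with 34-nt variable regions bearing direct-repeat seeds, single-nucleotide variants, half-site ablations and random human genomic background sequences. Incubation lasted 1 h with ligand-free nuclear receptor dimers in PBS pH 7.4, 2% milk, 0.02% Triton X-100, 1 mM DTT, 0.2 mg/mL BSA and 0.4 mg/ml salmon testes DNA. Antibodies against each partner (one per run) detected bound dimers, and fluorescence scans were regression-normalized. Binding z-scores take the random background probes as reference.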
Sequence AATACAGGGCCACTAGGCCAGAGTAGGTACGAAT has a PBM binding z-score of 1.33.
Work on TCTTGTAAATCAGCAGGTTAAGAAAGCTGGCCAA yielded a PBM binding z-score of 1.8.
For ACTATTAGTTGACTTAGGGCAACCGTTACGACGC, the PBM binding z-score was 0.596.
CAAACTAGGTCCCGAAAGGTCAAAGTCGAATGAC gave a PBM binding z-score of 4.2.
For CGTCCACGGTCAGCAGGTCAGTGAAAGCGACGTG, the PBM binding z-score was 0.719.
ATCGAAAGGTCGGAGGTGAGTATACCCACCCGAA gave a PBM binding z-score of -0.278.
Sequence GCTTACGGGTCAAAGGTTATTGCATGAATAGAAT has a PBM binding z-score of 4.96.
ATTCGGAGGACAAAGGTCAGAGCTACGCCAGTGA gave a PBM binding z-score of 0.417.
Sequence GGTAGCAGGCCATTTGGGTCACTCAATGACGGGC has a PBM binding z-score of 0.966.
GATACAGGGTCAGCTCGAGGCCAGAGTATGGAAA gave a PBM binding z-score of 1.36.
In the case of GCTTGTAGATCAAGGTTAAGATAGACTAAGCTAA, the PBM binding z-score is reported as 1.44.
With ACTATTAGATGAGACGAGGGCAACCGATAGGTTG the PBM binding z-score was 0.41.
Sequence AATACAGGGTCAACGTAGGCCAGAGTACGCACAG has a PBM binding z-score of 3.16.
Sequence GCATGTAGGTAATACAAGGTGAAAGTCCGATTGT has a PBM binding z-score of 4.42.
With TCTATTAGTTGACGGGCAACCGACGAGTCCGTTT the PBM binding z-score was 2.04.
Sequence GCTTTTAGATCAAGGTTAAGAAAGACTAAGCTAA has a PBM binding z-score of 0.974.
Sequence TCGAGTAGGTTACCAATGGGGCATTCTGCTTTCT has a PBM binding z-score of 3.32.
For CCTAGCGGGCCAGGGTCACTCAAGCATTTCGCTT, the PBM binding z-score was -0.418.
With GCTTGTAGATCAAGGATAAGAAAGACTAAGCTAA the PBM binding z-score was 0.345.
ATATGTAGGTTAAGGGTCATCCAGGTTGGTTCGC was tested, and the PBM binding z-score was 7.61.
For ACAGACAGGTGAGTGAAGGTAACTCACCTGGACG, the PBM binding z-score was 0.281.
For CGAACTAGGTCAGAACAGGTCAGTGAAGGATGAT, the PBM binding z-score was 7.05.
